Hits are enriched below; roughly 17% of the tested compounds scored in any of these assays.
HT1080 IDH1KD tx: HT-1080 IDH1 knockdown cell toxicity (counter line). HT-1080 IDH1 knockdown viability, ATP luminescence, 48 h. Potency, µM (series often up to 46.1 µM), for the others: at the top dose activity, negative = toxicity, hits mostly cytotoxic. 2% of 360,000 active;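 further: 0% = DMSO wells and -100% = cell-free medium wells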
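Knockdown cells (IDH1KD HT-1080) received compounds 2 h after plating at 750 cells/well and were kept 48 h at 37 °C in 5% FBS RPMI. A CellTiter-Glo luminescence read gave % activity for curve fitting.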
HT1080-NT tox: kills 2HG-producing HT-1080-NT fibrosarcoma cells | 1.6% of 360,000 active | HT-1080-NT fibrosarcoma viability, CellTiter-Glo ATP luminescence, 48 h | AID 686970 | Potency, µM (highest dose often 46.1 µM), inactives show at the highest dose activity, negative = less viability, hits mostly cytotoxic;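 further: NT is the 2HG producing partner of a matched IDH1 knockdown line; 0% = DMSO-treated cells and -100% = media-only wells without cells; nearly all actives have a fitted effect of over 55% in size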
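Viability by CellTiter-Glo luminescence after 48 h compound exposure at 37C of HT-1080-NT cells (750/well, RPMI, 5% FBS). % activity scaled between DMSO wells and medium-only wells, then curve-fitted and categorized by curve class.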
DT40 TDP1 no CPT: qHTS for Inhibitors of human tyrosyl-DNA phosphodiesterase 1 (TDP1): qHTS in cells in absence of CPT. DT40 Tdp1-/- hTDP1 cells, no CPT, ATP luminescence, 48 h. Potency, µM (highest dose often 46.2 µM), for inactives: at the top dose activity change, negative = growth inhibition, most hits filed as inhibitors. 15% of 420,000 active. AID 686978, 2013; further: on the % scale 0 is the no-effect control and ±100 the full control effect; nearly all actives have a fitted effect of over 55% in size
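Growth of hTDP1-complemented DT40 Tdp1-knockout cells is measured by ATP luminescence after at least 48 hr compound exposure at 37 °C, with DMSO substituting for the 20 nM CPT used in the parallel screen.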
TGFb inhibitor: TGF-b pathway inhibition; HepG2 CAGA-GFP TGF-b/SMAD3 reporter, GFP fluorescence, 18 h; TGF-beta stimulated, 500 pg/mL final; Potency, µM (series often up to 46.1 µM), without a hit: at the top dose activity, negative = inhibition, usual class: inhibitors; 1.2% of 410,000 active; AID 588855; further: on the % scale 0 is the no-effect control and ±100 the full control effect; nearly all actives have a fitted effect of over 65% in size
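Smad-responsive CAGA-GFP expression was quantified in HEPG2 cells exposed to compounds and 500 pg/mL final TGF-beta for 18 h at 37 degrees C; unstimulated wells defined full inhibition.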
DT40 TDP1 CPT: growth inhibition of DT40 Tdp1-/-;hTDP1 cells with camptothecin (screen for TDP1 inhibitors); AID 686979; chicken DT40 Tdp1-/-;hTDP1 cells + 20 nM CPT, ATP luminescence, 48 h; 12% of 420,000 active; Potency, µM (top dose mostly 46.2 µM), for the others: at the highest dose activity change, negative = growth inhibition, most hits filed as inhibitors; further: on the % scale 0 is the no-effect control and ±100 the full control effect; nearly all actives have a fitted effect of over 55% in size
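Chicken DT40 Tdp1-/- cells stably complemented with human TDP1 were seeded at 400 cells/well in medium containing 20 nM camptothecin, exposed to pin-transferred compounds, and grown at 37 °C for at least 48 hr. Viability was read as ATP luminescence.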
HepG2 viability: HepG2 cytotoxicity, counter-screen for TGF-b inhibitors | HepG2 CAGA-GFP viability, ATP luminescence, 18 h | Potency, µM (top dose mostly 46.1 µM), without a hit: at the highest dose activity change, negative = cytotoxicity, hits mostly cytotoxic | 0.76% of 410,000 active
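HepG2 CAGA-GFP cells (1000/well, DMEM with 1% FBS) received compound, then TGF-beta at 500 pg/mL final, and were incubated 18 hours at 37 degrees C. Viability was read by CellTiter-Glo luminescence. Media-only wells were set as complete cell-killing and DMSO as no toxicity.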
Starred values were filed as active, the others as inactive; ? = inconclusive; · = not tested or not shown. The call rests on the fitted dose curve; in most records, active means well fitted curve in the direction sought with a large enough effect; inconclusive means small, poorly fitted or top-dose-only effect, or another doubt; inactive means no such curve, though single readings can be large; an effect the other way counts as inactive or inconclusive. Potency means the concentration at half of the fitted maximal effect.

SMILES	HT1080 IDH1KD tx	HT1080-NT tox	DT40 TDP1 no CPT	TGFb inhibitor	DT40 TDP1 CPT	HepG2 viability
COc1ccc(C(CC(=O)c2ccc(C)cc2)Sc2ccccc2N)cc1 (stereo not drawn)	-12%	-19%	?	7%	23µM*	-33%
CCCOc1ccccc1OCC(=O)Nc1cccc(S(=O)(=O)NC2=NCCC2)c1	-2%	-1%	15µM*	19%	?	-16%
Cc1coc2c(C)c3oc(=O)c(CCC(=O)N(C)CC(=O)O)c(C)c3cc12	0%	9%	-29%	6%	6%	3%
COc1ccc(-c2nc3ccccc3c(=O)n2CCOc2ccc(C)cc2C)cc1	9%	5%	-24%	-2%	-10%	0%
Nc1ccc2nc(-c3cccc(-c4nc5ccc(N)cc5[nH]4)c3)[nH]c2c1	10%	1%	?	-6%	5%	4%
CCN1CCCC1CN(Cc1cc2cc(C)cc(C)c2[nH]c1=O)C(=O)Nc1ccccc1OC (stereo not drawn)	?	-24%	21µM*	?	13µM*	-33%
COc1ccccc1S(=O)(=O)N[C@@H]1CC[C@@H](CCn2cc(C3CC3)nn2)O[C@@H]1CO	13%	23%	8%	·	3%	·
COc1ccc(NC(=O)C23CCC(C)(C(=O)C2)C3(C)C)cc1 (stereo not drawn)	8%	12%	-2%	3%	5%	9%
CNC(=O)OCc1cocc1COC(=O)NC	19%	12%	-16%	·	-1%	·
COc1ccc2ccccc2c1CNCc1ccc(C)cc1	?	?	?	?	?	-39%
NS(=O)(=O)c1cccc(NC(=O)c2ccno2)c1	4%	6%	24%	-2%	1%	-5%
COCCNC(=O)C1(C)CCCN(Cc2noc(-c3ccccc3OC)n2)C1 (stereo not drawn)	2%	?	?	-2%	?	5%
COc1ccc(CN(CCC(c2ccc(F)cc2)C2CCOC(C)(C)C2)C(=O)c2ccco2)cc1 (stereo not drawn)	26µM*	?	16µM*	?	21µM*	-33%
Cc1nn(C)c(C)c1/C=C/C(=O)c1ccc(Cl)cc1Cl	-23%	-17%	13µM*	?	8.2µM*	-19%
COc1cc(NC(=O)CN2C(=O)C(=O)N(CC(C)C)C2=O)cc(OC)c1	-4%	5%	1%	5%	6%	-6%
Cc1cc(C)c(NC(=O)CSc2nc3ccccc3nc2N2CCCCC2)c(C)c1	·	·	15µM*	1%	7.3µM*	-27%
O=c1[nH]c(Cc2ccccc2)nc2scc(-c3ccccc3)c12	9%	14%	?	-3%	?	-26%
O=[N+]([O-])c1ccccc1NCCOc1ccccc1	-1%	-1%	-2%	?	-7%	-7%
O=S1(=O)CC(O)C(O)CS1 (stereo not drawn)	?	17%	?	·	23µM*	·
CCCCn1c(SCc2nc3ccccc3s2)nc2cc(S(N)(=O)=O)ccc21	?	?	16µM*	?	16µM*	-28%
Cc1ccccc1OCC(=O)NC(=S)Nc1ccc2c3c(cccc13)CC2	-2%	9%	18µM*	0%	18µM*	13µM*
COCOCCn1cc(CN2CCS(=O)(=O)N(Cc3ccc(-c4ccc(Cl)c(Cl)c4)cc3)C(C)C2=O)nn1 (stereo not drawn)	?	23µM*	4.1µM*	?	4.1µM*	-109%
COc1ccc(C(=O)CSc2nc(C)cc(C)c2C(=O)Nc2ccccc2C)cc1	·	·	15µM*	-28%	?	-2%
